From PubChem BioAssay (EPA / NIEHS)
Activity calls are given as the source filed them. Rule for the calls: active = hit-call score of the fitted dose curve at least 0.9, where 1 is the maximum; inactive = score below 0.9.

What follows are compounds tested on Interleukin 17A (IL17A), IL17A (gene 3605) (assay: BSK_BT_xIL17A: BioMAP Diversity Plus: BT Assay for Interleukin 17A (IL17A) Biomarker Activity (AID 2284229)). Settings: primary human B cells with PBMC.
Experimental: BSK_BT is a cell-based, multiplexed-readout assay that uses B cell and peripheral blood mononuclear cells, a human vascular primary cell co-culture, with measurements taken at 24 hours after chemical dosing in a microplate: 96-well plate.BSK_BT_xIL17A is an assay component measured in the BSK_BT assay. It measures secreted IL-17A related to regulation of gene expression using LumineX xMAP technology.Data from the assay component BSK_BT_xIL17A was analyzed at the endpoint, BSK_BT_xIL17A, in the positive analysis fitting direction relative to DMSO as the negative control and baseline of activity. Using a type of cytokine quantitation reporter, gain or loss-of-signal activity can be used to understand protein changes. To generalize the intended target to other relatable targets, this assay endpoint is annotated to the 'cytokine' intended target family, where the subfamily is 'interleukins'.
The levels of cell surface (or secreted, indicated by the prefix "s") biomarker endpoints were measured by ELISA. Overt cytotoxicity to cells in confluent adherent cultures (all systems other than the BT system) was assessed by measuring total protein levels using sulforhodamine B (SRB) staining in parallel cultures at the time of biomarker measurements, indicated as SRB endpoints. For proliferation assays for adherent cell types, individual cell types are cultured at sub-confluence and relative cell numbers quantified by SRB staining at time points optimized for each system (48 h: 3C and CASM3C systems; 72 h: BT and HDF3CGF systems; 96 h: SAg system). SRB was performed by staining cells with 0.1% SRB after fixation with 10% TCA and reading wells at 560 nm.Viability and proliferation of PBMC (T cells) was quantified by Alamar Blue reduction for the SAg and BT systems. For PBMC viability (referred to as PBMC Cytotoxicity within the assay endpoint names), cells were plated (75,000/well in a 96-well plate) and then chemical samples added for 1 h before addition of activators, SEB and TSST-1 (20 ng/mL final concentration each). Cells were incubated for 90 h. Then, Alamar Blue (20 uL/well) (Invitrogen, Cat DAL1100) was added for 6 h, and the plates were read with a fluorescence microplate reader at 546/580 nm (excitation/emission). For PBMC proliferation, cells were plated and activated as above but incubated for only 16 h prior to addition of Alamar Blue. Plates were read after 6 h.

| Structure (SMILES) | outcome | AC50 |
| --- | --- | --- |
| COc1cc(Cl)c(OC)cc1N | inactive | – |
| CC(C=O)Cc1ccc(C(C)(C)C)cc1 (stereo not drawn) | inactive | – |
| c1ccc(CCc2ccccc2)cc1 | inactive | – |
| CCCCCCCCCCCCCCCC(=O)OC/C=C(C)/C=C/C=C(C)/C=C/C1=C(C)CCCC1(C)C | inactive | – |
| C=C(C)C(=O)OCCOCCOCCOCCOC(=O)C(=C)C | inactive | – |
| O=C1OC[C@H](Cc2cccc(O)c2)[C@H]1Cc1cccc(O)c1 | inactive | – |
| COc1ccc(OC)c(N=Nc2c(O)ccc3ccccc23)c1 | inactive | – |
| CC1(C)C2=CCCC(C)(C)[C@]23CC[C@H]1C3 | inactive | – |
| CSCCC=O | inactive | – |
| CC(=O)Nc1ccc(C(=O)CCl)cc1 | – | 2.25 µM (active) |
| Cc1cc(CCC(=O)OCCOCCOCCOC(=O)CCc2cc(C)c(O)c(C(C)(C)C)c2)cc(C(C)(C)C)c1O | inactive | – |
| CC=Cc1ccc(OCC)c(O)c1 | inactive | – |
| CCCCN(CCCC)C(=O)N(CCCC)CCCC | – | 14.5 µM (active) |
| c1ccc2cc(Nc3ccc(Nc4ccc5ccccc5c4)cc3)ccc2c1 | inactive | – |
| O=C1OC2(c3ccccc31)c1ccc(O)c(Br)c1Oc1c2ccc(O)c1Br | inactive | – |
| CC(=O)c1c(C)c([N+](=O)[O-])c(C(C)(C)C)c([N+](=O)[O-])c1C | inactive | – |
| CCCCCC(C=O)=Cc1ccccc1 | inactive | – |
| CN(C)C(=S)SC(=S)N(C)C | – | 0.367 µM (active) |
| c1ccc(Oc2ccccc2)cc1 | inactive | – |

| Structure (SMILES) | outcome | AC50 |
| --- | --- | --- |
| CC(C)(C)CC(C)(C)c1ccc(OCCOCC[N+](C)(C)Cc2ccccc2)cc1 | – | 8.48 µM (active) |
| CC(C)(N=C=O)c1cccc(C(C)(C)N=C=O)c1 | inactive | – |
| CS(=O)(=O)c1ccc(C2=C(c3ccccc3)C(=O)OC2)cc1 | inactive | – |
| CC(=O)C1(C)CC2=C(CCCC2(C)C)CC1C (stereo not drawn) | – | 26 µM (active) |
| C[C@@H]1CCN(C(=O)[C@H](CCCN=C(N)N)NS(=O)(=O)c2cccc3c2NC[C@H](C)C3)[C@@H](C(=O)O)C1 | inactive | – |
| CCC(C)c1cc([N+](=O)[O-])cc([N+](=O)[O-])c1OC(=O)OC(C)C (stereo not drawn) | – | 30.7 µM (active) |
| C=C(C)C(=O)OCCOCCOCCOC(=O)C(=C)C | inactive | – |
| C=C(C)[C@H]1CC=C(C)C(=O)C1 | inactive | – |
| CN(C)C(=O)Nc1ccc(Oc2ccc(Cl)cc2)cc1 | inactive | – |
| Oc1c(Cl)cc(Cl)c(Cl)c1Cc1c(O)c(Cl)cc(Cl)c1Cl | – | 2.48 µM (active) |
| C1=CC2C3C=CC(C3)C2C1 (stereo not drawn) | inactive | – |
| Clc1cc(Cl)c(-c2c(Cl)c(Cl)cc(Cl)c2Cl)cc1Cl | inactive | – |
| COc1ccc(CCN2CCC(Nc3nc4ccccc4n3Cc3ccc(F)cc3)CC2)cc1 | – | 3.17 µM (active) |
| IC(I)I | inactive | – |
| CN(c1nccc(=O)[nH]1)C1CCN(c2nc3ccccc3n2Cc2ccc(F)cc2)CC1 | inactive | – |
| CCCCOC(=O)CCCCCCCC(=O)OCCCC | inactive | – |
| O=C1c2ccccc2C(=O)c2c(O)ccc(O)c21 | inactive | – |
| CCN(CC)C(=O)N(CC)CC | inactive | – |
| C=C(C)C(=O)OCC(CC)(COC(=O)C(=C)C)COC(=O)C(=C)C | inactive | – |
